We go through eleven compounds from publication PMC5540273 (PLoS ONE, 2017).

Test systems include SRPK2; SRPK3; STK16; STK33; STK35; STK36; STK39; SYK; SgK110; TAOK1; TAOK2; TAOK3; TBK1; TEC; TESK1; TGFBR1; TGFBR2; TIE1.
Holding throughout (settings): concentration: 1 μM, replicates: in singlicate; n = 1
The subject of a further assay is T1, TAK1.
T1 construct: gene MAP3K7

The subject of the next assay is T2, TIE2.
T2 construct: gene TEK

Each structure is given as a SMILES string.
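Note: KINOMEscan kinase panel screen.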

Take `COc1ccc(CSc2nnc(-c3ccc4c(c3)CCO4)o2)cc1`: the “%Inh” value in the assay on SRPK2 worked out at 0%; with SRPK3 it was 0%; in the assay with STK16, 5%; in the assay on STK33 it was 0%; in the assay on STK35, 0%; with STK36, 0%. Moreover, the “%Inh” value was found to be 0% in the assay with STK39; 0% in the assay with SYK; 26% with SgK110; 0% in the assay with TAK1; 0% in the assay with TAOK1; 0% in the assay with TAOK2. Also, the “%Inh” value in the assay with TAOK3 was determined as 0%; in the assay on TBK1, 11%; with TEC, 0%; in the assay with TESK1 it was 0%; in the assay with TGFBR1 it was 0%; in the assay on TGFBR2, 0%. For the same compound, the “%Inh” value with TIE1 and in the assay on TIE2 was 0% throughout.

`Fc1ccc(-c2nc3n(c2-c2ccncc2)CCS3)cc1` [GI98581]: the “%Inh” value came to 0% in the assay with SRPK2; 0% in the assay with SRPK3; 0% in the assay on STK16; 1% with STK33; 0% in the assay with STK35; 7% in the assay with STK36. The “%Inh” value with STK39 came out at 0%; in the assay with SYK, 28%; with SgK110, 0%; in the assay on TAK1, 0%; in the assay on TAOK1, 0%; in the assay on TAOK2, 0%. For the same compound, the “%Inh” value in the assay on TAOK3 was 0%; in the assay on TBK1, 5%; with TEC, 1%; in the assay on TESK1 it was 23%; with TGFBR1, 26%; in the assay on TGFBR2, 8%. For the same compound, the “%Inh” value with TIE1 is on record as 19%; with TIE2 it was 0%.

Take `COC(=O)C(NC(=O)NC1CCN(c2ccnc(Nc3ccc(F)cc3)n2)C1)c1ccccc1` (stereo not shown) [GSK1379712]: the “%Inh” value in the assay with SRPK2 is reported as 0%; in the assay with SRPK3, 0%; in the assay on STK16, 0%; with STK33, 0%; in the assay on STK35, 0%; in the assay with STK36, 29%. The “%Inh” value came to 0% with STK39; 21% in the assay with SYK; 19% in the assay with SgK110; 12% in the assay on TAK1; 0% with TAOK1; 0% in the assay on TAOK2. The “%Inh” value with TAOK3 came to 0%; in the assay with TBK1 it was 18%; in the assay with TEC, 11%; in the assay on TESK1 it was 0%; in the assay on TGFBR1, 26%; in the assay on TGFBR2, 0%. Also, the “%Inh” value in the assay with TIE1 and in the assay on TIE2 was 0% each time.

Consider `Cc1ccc(NC(=O)c2ccc(Cl)cc2)cc1-c1ccc(C(=O)Nc2ccncc2)cc1` [GSK1398467], for which the “%Inh” value in the assay on SRPK2 is 0%; in the assay with SRPK3 it was 0%; in the assay on STK16 it was 7%; with STK33, 0%; in the assay on STK35, 0%; in the assay with STK36, 0%. Moreover, the “%Inh” value in the assay with STK39 was 6%; in the assay with SYK it was 3%; in the assay on SgK110 it was 0%; in the assay with TAK1, 0%; in the assay on TAOK1 it was 0%; in the assay on TAOK2, 0%. The “%Inh” value in the assay on TAOK3 is 0%; in the assay on TBK1, 7%; in the assay on TEC, 12%; in the assay with TESK1, 14%; in the assay with TGFBR1 it was 1%; in the assay on TGFBR2, 0%. Further, the “%Inh” value in the assay on TIE1 and in the assay with TIE2 was 0% each time.

Consider `COc1ccc(-c2coc3ccc(-c4nnc(C)o4)cc23)cc1`, for which the “%Inh” value in the assay with SRPK2 was found to be 0%; in the assay on SRPK3, 0%; in the assay with STK16 it was 21%; with STK33 it was 0%; in the assay on STK35 it was 0%; in the assay on STK36, 13%. Besides, the “%Inh” value stood at 0% in the assay with STK39; 17% in the assay on SYK; 52% with SgK110; 0% with TAK1; 0% in the assay with TAOK1; 0% with TAOK2. Further, the “%Inh” value is on record as 0% in the assay on TAOK3; 30% with TBK1; 0% with TEC; 8% in the assay on TESK1; 3% in the assay with TGFBR1; 43% in the assay on TGFBR2. Moreover, the figures for the “%Inh” value in the assay on TIE1 and with TIE2 were 0% and 40%, respectively.

For the compound `CC(C)c1ccc(O)cc1Nc1ccnc2ccc(C(F)(F)F)cc12` [GW482059], the “%Inh” value in the assay on SRPK2 turned out to be 0%; with SRPK3, 16%; with STK16, 0%; in the assay on STK33, 19%; in the assay with STK35 it was 0%; in the assay on STK36, 0%. The “%Inh” value in the assay with STK39 was 0%; with SYK it was 23%; with SgK110 it was 0%; with TAK1, 0%; in the assay with TAOK1, 0%; in the assay on TAOK2, 0%. In addition, the “%Inh” value was found to be 4% with TAOK3; 0% in the assay on TBK1; 0% with TEC; 0% with TESK1; 0% in the assay with TGFBR1; 15% in the assay on TGFBR2. The “%Inh” value with TIE1 came to 13%; in the assay with TIE2, 0%.

On to `O=c1cc(N2CCOCC2)nc2n(Cc3cccc(Cl)c3Cl)c3ccccc3n12` [GSK2299009], for which the “%Inh” value with SRPK2 came out at 0%; with SRPK3, 15%; with STK16 it was 31%; with STK33, 18%; with STK35 it was 14%; in the assay on STK36, 0%. The “%Inh” value with STK39 is 0%; in the assay on SYK it was 50%; with SgK110 it was 0%; in the assay on TAK1 it was 0%; in the assay on TAOK1 it was 0%; in the assay with TAOK2, 0%. The “%Inh” value turned out to be 0% in the assay with TAOK3; 22% in the assay on TBK1; 20% in the assay on TEC; 17% with TESK1; 0% in the assay on TGFBR1; 0% in the assay with TGFBR2. For the same compound, the “%Inh” value in the assay on TIE1 was found to be 24%; in the assay with TIE2, 5%.

Regarding `COc1ccc(Nc2nccc(N3CCC(NC(=O)C(C)c4ccc(Cl)cc4)CC3)n2)cc1` (stereo not shown) [GSK1379812], the “%Inh” value came out at 0% in the assay with SRPK2; 8% in the assay with SRPK3; 10% in the assay on STK16; 0% in the assay with STK33; 0% with STK35; 18% in the assay with STK36. The “%Inh” value with STK39 amounted to 38%; in the assay on SYK it was 32%; in the assay on SgK110, 27%; in the assay with TAK1, 0%; in the assay on TAOK1 it was 0%; with TAOK2 it was 0%. In addition, the “%Inh” value in the assay with TAOK3 is recorded as 0%; with TBK1, 21%; in the assay on TEC it was 0%; in the assay on TESK1, 0%; in the assay with TGFBR1, 3%; in the assay on TGFBR2, 0%. In addition, the “%Inh” value in the assay on TIE1 and in the assay with TIE2 was 0% in each case.

For `O=C(Nc1n[nH]c2cc(-c3ccsc3)ccc12)C1CC1` [SB-732932], the “%Inh” value with SRPK2 is reported as 0%; with SRPK3, 75%; in the assay on STK16, 23%; with STK33, 0%; in the assay with STK35, 0%; in the assay with STK36, 2%. Also, the “%Inh” value in the assay on STK39 came out at 0%; with SYK, 13%; in the assay on SgK110, 0%; with TAK1, 7%; in the assay on TAOK1 it was 64%; in the assay with TAOK2, 8%. For the same compound, the “%Inh” value in the assay on TAOK3 came out at 26%; in the assay with TBK1 it was 9%; in the assay on TEC it was 32%; with TESK1 it was 9%; in the assay on TGFBR1, 0%; with TGFBR2 it was 0%. Moreover, the “%Inh” value in the assay with TIE1 and in the assay with TIE2 was 11% in each case.

As to `CCCCc1nn2ncccc2c1-c1ccnc(NC2CC2)n1` [GW684374], the “%Inh” value in the assay with SRPK2 stood at 0%; with SRPK3, 0%; in the assay on STK16, 20%; in the assay on STK33, 0%; with STK35, 0%; in the assay with STK36, 0%. For the same compound, the “%Inh” value with STK39, in the assay on SYK, with SgK110, with TAK1, in the assay with TAOK1 and in the assay on TAOK2 was 0% each time. The “%Inh” value is given as 0% in the assay on TAOK3; 7% in the assay with TBK1; 3% in the assay with TEC; 13% in the assay with TESK1; 29% with TGFBR1; 7% with TGFBR2. The “%Inh” value in the assay on TIE1 and in the assay with TIE2 was 0% throughout.

Regarding `COc1ccc(Nc2nccc(N3CCC(NC(=O)c4cc5ccccc5s4)C3)n2)cc1` (stereo not shown) [GSK1379738], the “%Inh” value with SRPK2 came out at 0%; in the assay on SRPK3 it was 0%; in the assay with STK16 it was 19%; with STK33, 0%; in the assay on STK35, 0%; with STK36, 0%. In addition, the “%Inh” value in the assay with STK39 stood at 0%; in the assay with SYK it was 13%; in the assay with SgK110 it was 0%; in the assay with TAK1, 0%; in the assay with TAOK1, 0%; in the assay on TAOK2, 0%. In addition, the “%Inh” value with TAOK3 worked out at 0%; in the assay with TBK1 it was 22%; with TEC, 12%; in the assay with TESK1, 30%; with TGFBR1, 17%; with TGFBR2, 0%. Besides, the “%Inh” value in the assay on TIE1 and in the assay with TIE2 was 0% throughout.
